Screening results from PubChem.
Most compounds without a hit are left out; they make up all but 14% or so of the library.
Pf growth 48h: inhibits P. falciparum growth in the first generation, 48 h; P. falciparum luciferase growth in erythrocytes, 48 h; Potency, µM (titrated, usually from 28.7 µM), usual class: inhibitors; actives 5.9% (n = 310,000)
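Luminescence readout; reporter = integrated firefly luciferase in P. falciparum. RBC culture at 2% hematocrit, 0.1% parasitemia final, 37 C/5% CO2; decreased signal taken as growth inhibition.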
Pf growth 96h: P. falciparum growth inhibition at 96 hour, primary screen for plastid delayed-death inhibitors. P. falciparum luciferase reporter growth, 96 h. Potency, µM (titrated, usually from 28.7 µM), actives largely listed as inhibitors. actives 6.9% (n = 320,000). AID 504834
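Two parasite generations (96 h, 37 C, 5% CO2) of compound exposure in infected erythrocytes (0.05% parasitemia, 2% hematocrit). Luciferase-reporter P. falciparum; decreased luminescence indicates inhibited growth, aimed at apicoplast-acting delayed death.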
Giardia FBPA inh: inhibitors of Giardia lamblia fructose-1,6-bisphosphate aldolase. AID 2451. purified Giardia FBPA. actives 0.71% (n = 290,000). Potency, µM (highest dose often 59.6 µM), most hits filed as inhibitors; further: nearly all actives have a fitted effect of over 55% in size
Target sequence (A8B2U2 whole entry, looked up): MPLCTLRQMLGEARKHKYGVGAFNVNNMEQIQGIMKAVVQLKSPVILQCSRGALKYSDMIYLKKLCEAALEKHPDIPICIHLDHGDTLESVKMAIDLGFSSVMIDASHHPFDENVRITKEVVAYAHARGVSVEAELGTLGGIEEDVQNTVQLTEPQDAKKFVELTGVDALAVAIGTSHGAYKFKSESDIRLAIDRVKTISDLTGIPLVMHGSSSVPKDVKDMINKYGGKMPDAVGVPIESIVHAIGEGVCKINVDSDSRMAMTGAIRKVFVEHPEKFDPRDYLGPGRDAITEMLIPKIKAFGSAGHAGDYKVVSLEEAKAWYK
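Giardia FBPA (40 nM reagent) was preincubated 10 min at RT with compound (up to 57.5 uM final), then substrate plus GAPDH/TPI/NAD/arsenate coupling system with diaphorase/resazurin was added; resorufin fluorescence (525/598 nm) was read after 20 min.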
HCMV inh: inhibitors of human cytomegalovirus | HFF cells, HCMV-luciferase reporter, 72 h; hits give low values | activity change, negative = inhibition, % at 57.5 µM | actives 4.5% (n = 410,000) | AID 1259415; in the data active means activity change below about -60%; inconclusive means no clear call, values can overlap the other calls; inactive means above about -39%
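Screen run at 2 compound doses on HFFs infected with reporter HCMV, MOI 1 PFU/cell. Luciferase activity from cell lysates at 72 h post infection gave inhibition relative to buffer-only and Salinomycin wells.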
Sm TGR inh: blocks Schistosoma mansoni thioredoxin glutathione reductase; Q962Y6; Potency, µM (titrated, usually from 114 µM), actives largely listed as inhibitors; purified TGR, DTNB reduction, TNB absorbance 405 nm; AID 485364; actives 3% (n = 360,000); further: nearly all actives have a fitted effect of over 60% in size
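TGR 20 nM + NADPH 100 uM (dispensed conc.), cpd preinc 15 min RT; start with NADPH (500 uM addition) then DTNB (15 mM addition). Kinetic TNB absorbance, 405 nm filter. Four-parameter Hill fit across titration.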
Numbers stand for hits; [ ] = another dose, or the depositor's remark. Unless noted, the call rests on the fitted dose curve; in most records, active means well fitted curve in the direction sought with a large enough effect; inconclusive means small, poorly fitted or top-dose-only effect, or another doubt; inactive means no such curve, though single readings can be large; an effect the other way counts as inactive or inconclusive.

Screening CCC(C)(C)C1CCc2nc3ccccc3c(C(=O)OC(C)C(=O)Nc3c(C)n(C)n(-c4ccccc4)c3=O)c2C1 (centres undefined) returned Pf growth 48h inconclusive, Pf growth 96h 10µM, Giardia FBPA inh inactive, HCMV inh inconclusive and Sm TGR inh inactive.
For Cc1ccc(NC(CC(=O)c2ccccc2)c2ccc(F)cc2)cc1 (centres undefined) the results were Pf growth 48h inactive, Pf growth 96h inactive, Giardia FBPA inh inactive, HCMV inh inactive and Sm TGR inh inactive.
For COc1ccc(OC)c(-c2cc(C(=O)Nc3c(C)nn(Cc4ccccc4C)c3C)no2)c1 the results were Pf growth 48h 5.2µM, Pf growth 96h inactive, Giardia FBPA inh inactive, HCMV inh inactive and Sm TGR inh inactive.
Screening Cc1cccc(NC(=O)CNC(=O)c2ccc(S(=O)(=O)NCc3ccco3)cc2)c1C returned HCMV inh inactive.
`COc1ccc(-n2nc(C)c3c(C(F)(F)F)cc(-c4cccnc4)nc32)cc1` gave HCMV inh -73 and Sm TGR inh inactive.
`COc1ccc(NC(=O)C2CC(=O)N(c3ccccc3F)C2)cc1S(=O)(=O)N1CCCCC1` (centres undefined) gave HCMV inh inactive.
Screening CN1C(=O)N(C)C(=O)C2(Cc3cc(NC(=O)c4ccccc4Cl)ccc3N3CCCC32)C1=O (centres undefined) returned Pf growth 48h inconclusive, Pf growth 96h 5.22µM, HCMV inh inactive and Sm TGR inh inconclusive.
Screening COC(=O)[C@H]1CC2(CC=C(C)C)C(=O)[C@@](CC=C(C)C)(C(=O)C(C(=O)c3ccccc3)=C2OC)C1(C)C (tested in a mixture with another compound) returned Giardia FBPA inh inactive.
Cc1ccc(-c2csc3ncnc(N4CCN(C(=O)c5ccccc5)CC4)c23)cc1 was read as Pf growth 48h 8.28µM, Giardia FBPA inh inactive, HCMV inh -70.2 and Sm TGR inh inactive.
`O=C(N/N=C/c1ccc([N+](=O)[O-])o1)c1cn(-c2ccccc2)nc1-c1ccccc1` gave Pf growth 48h inconclusive, Pf growth 96h inconclusive, Giardia FBPA inh inactive, HCMV inh inactive and Sm TGR inh inactive.
For Cc1ccc(C2CC(=O)C=C(NCc3ccccc3)C2)cc1 (centres undefined) the results were Pf growth 48h inactive, Pf growth 96h inactive, Giardia FBPA inh inactive, HCMV inh inactive and Sm TGR inh inactive.
Cc1cc(/C=C2/NC(=O)N(Cc3ccccc3F)C2=O)c(C)n1-c1ccccn1 was read as Pf growth 48h 9.3µM, Pf growth 96h inconclusive, Giardia FBPA inh inactive, HCMV inh inactive and Sm TGR inh inconclusive.
Screening CCOC(=O)C1CCN(C(=O)COc2ccc(N(C)S(=O)(=O)c3cccs3)cc2)CC1 returned Pf growth 48h inactive, Pf growth 96h inactive, Giardia FBPA inh inactive, HCMV inh inactive and Sm TGR inh inactive.
For COC(=O)c1c(C)noc1-c1snnc1C the results were Pf growth 48h inactive, Pf growth 96h inactive, Giardia FBPA inh inactive, HCMV inh inactive and Sm TGR inh inactive.
`O=C1C=C(Nc2cccc(O)c2)CC(c2ccco2)C1` (centres undefined) gave Pf growth 48h inactive, Pf growth 96h inactive, Giardia FBPA inh inactive, HCMV inh inactive and Sm TGR inh inactive.
For N#Cc1c(-n2cccc2/C=N/O)sc2c1CCCC2 the results were Pf growth 48h inactive, Pf growth 96h 15µM, Giardia FBPA inh inactive, HCMV inh inconclusive and Sm TGR inh inactive.
`N#CC1=C(S)N(c2ccccc2)C(c2ccc(-c3ccc(Cl)c(Cl)c3)o2)NC1=O` (centres undefined) gave Pf growth 48h inactive, Pf growth 96h inactive, Giardia FBPA inh inactive, HCMV inh inactive and Sm TGR inh 14µM.
Cc1cccn2c(=O)c(/C=C(\C#N)C(N)=O)c(Oc3ccccc3)nc12 was read as Pf growth 48h inconclusive, Pf growth 96h inactive, Giardia FBPA inh inactive, HCMV inh inactive and Sm TGR inh 31.6µM.
CC1=CCC2C(=O)N(c3ccc(N4CCOCC4)cc3)C(=O)C2C1 (centres undefined) was read as Pf growth 48h inactive, Pf growth 96h inactive, Giardia FBPA inh inactive, HCMV inh inactive and Sm TGR inh inactive.
Cc1ccc2nc(-c3cc(N)cc(N)c3)oc2c1 was read as Pf growth 48h inactive, Pf growth 96h inactive, Giardia FBPA inh inactive, HCMV inh inactive and Sm TGR inh 50µM.
